Rows were chosen to be rich in hits. Some 3.5% of all compounds tested hit in one or more screens of this group.
FBW7 act: FBW7 E3 ligase activators, primary screen, biochemical, AlphaScreen, human. F-box/WD repeat-containing protein 7 (Homo sapiens), Q969H0. AlphaScreen FBW7–phospho-cyclin E peptide binding, activator screen. normalized activity (activation), % at 26.1 µM. 650,000 tested, 0.13% active. AID 1259310, 2017; in the data active means normalized activity above about 1.9%;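 further: purified mutant Fbw7 with reduced substrate affinity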
TEAD-YAP block: TEAD-YAP interaction inhibition, primary screen, TEAD-YAP interaction inhibitor project, luminescence, HEK-TIYL cells; TEAD-Gal4/YAP UAS-luciferase luminescence; inhibition, % at 9.12 µM; 640,000 tested, 1.4% active; in the data active means inhibition above about 32%
MITF primary: MITF inhibitors, primary screen, biochemical, AlphaScreen, human; AlphaScreen MITF homodimerization, bead proximity signal; inhibition, % at 2.6 µM; 650,000 tested, 0.91% active; in the data active means inhibition above about 50%
Target sequence (O75030 whole entry, looked up): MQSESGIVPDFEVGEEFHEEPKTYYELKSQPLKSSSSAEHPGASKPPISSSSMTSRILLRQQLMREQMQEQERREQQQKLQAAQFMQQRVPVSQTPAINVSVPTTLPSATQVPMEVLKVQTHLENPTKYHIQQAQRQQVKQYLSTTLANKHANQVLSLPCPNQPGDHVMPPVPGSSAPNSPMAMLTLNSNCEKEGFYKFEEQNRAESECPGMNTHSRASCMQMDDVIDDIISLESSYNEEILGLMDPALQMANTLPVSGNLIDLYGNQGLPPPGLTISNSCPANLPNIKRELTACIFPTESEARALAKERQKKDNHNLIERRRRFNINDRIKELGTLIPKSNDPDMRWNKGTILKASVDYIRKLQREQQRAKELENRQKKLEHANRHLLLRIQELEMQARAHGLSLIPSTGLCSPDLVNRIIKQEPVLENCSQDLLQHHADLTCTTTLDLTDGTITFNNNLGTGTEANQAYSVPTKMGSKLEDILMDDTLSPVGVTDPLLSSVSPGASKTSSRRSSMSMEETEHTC
GPR151 ag: activators of human GPR151, primary screen, cell-based, PathHunter beta-arrestin, luminescence; G-protein coupled receptor 151 (Homo sapiens), Q8TDV0; PathHunter beta-arrestin GPR151 cells; activation, % at 11.2 µM; 650,000 tested, 1% active; AID 1508602, 2020; in the data active means activation above about 4.9%
GPR151 confirm: GPR151 activators, triplicate retest, confirmation, cell-based, PathHunter beta-arrestin, luminescence; shares compounds with GPR151 ag; GPR151 PathHunter beta-arrestin cells, 90 min; % of EA-reagent control over plate median; activation, % at 11.2 µM; 6,700 tested, under 10 active;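 active means mean percent activation across replicates above the confirmation screen cutoff of 4.91%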
GPR119 ag: GPR119 activators in beta-arrestin cells, counter-screen for GPR151 activator project, cell-based, PathHunter beta-arrestin, luminescence, triplicate. 90 min; 0 = compound-well median, 100 = enzyme-acceptor control. activation, % at 11.2 µM. shares compounds with GPR151 ag. 6,700 tested, 0.3% active;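 active means mean percent activation in the counterscreen above 29.09%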;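 further: counterscreen on off-target GPR119 to flag nonselective hits from the GPR151 activator screen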
Each line names hits and unclear results; the compound was inactive in the other large screens (follow-up assays come after a bar, where shown).

O=C(Nc1ccccc1)OCC1CCCO1 (centres undefined)	GPR151 ag 10.6 | GPR151 confirm inactive | GPR119 ag inactive
COc1cc(C2C(C(=O)OCc3ccccc3)=C(C)NC3=C2C(=O)CCC3)cc(OC)c1OC (centres undefined)	none
CC(C)(C)C(=O)Nc1nnc(SCC(N)=O)s1	GPR151 ag 5.2 | GPR151 confirm inactive | GPR119 ag inactive
COCCCNCCn1cnc2c(N)ncnc21	GPR151 ag 7.2 | GPR151 confirm inactive | GPR119 ag inactive
O=C(Nc1nnc(SCc2ccccc2)s1)c1cccs1	none
Cc1cccc(-c2nc(N3CCC(C)CC3)c3ccccc3n2)c1	none
CN(C)S(=O)(=O)c1ccc(C(=O)CSc2n[nH]c(N)n2)cc1	GPR151 ag 9.6 | GPR151 confirm inactive | GPR119 ag inactive
Cc1ccc(-c2ncn(-c3ccc(Nc4nccc(-c5cncc(N6CCOCC6)c5)n4)cc3)n2)cn1	none
S=C(NCc1ccncc1)Nc1cccc(Cl)c1	none
c1ccc(-n2nnnc2NCC2COc3ccccc3O2)cc1 (centres undefined)	GPR151 ag 5.1 | GPR151 confirm inactive | GPR119 ag inactive
CC(C)CN(C(=O)COC(=O)/C=C/c1ccc(Br)o1)C1CCS(=O)(=O)C1 (centres undefined)	none
COc1ccc(OC)c(CN2CCC(C(=O)NCc3ccc(C)cc3)CC2)c1	none
O=c1cnnc(SCc2ccc(Cl)c(Cl)c2)[nH]1	none
COC(=O)c1cccc(NC(=O)/C(=C\c2ccco2)NC(=O)c2ccco2)c1	GPR151 ag 5.5 | GPR151 confirm inactive | GPR119 ag inactive
Cc1ccc(C2(C)NC(=O)N(CCCCC#N)C2=O)cc1 (centres undefined)	none
NC(CCCCNC(=O)c1ccccc1)C(=O)O (centres undefined)	GPR151 ag 5.0 | GPR151 confirm inactive | GPR119 ag inactive
CCOc1ccc(/C(O)=C2/C(=O)C(=O)N(c3ccccn3)C2c2ccc(C)cc2)c(C)c1 (centres undefined)	none
Cc1cccnc1C1(O)CCN(C(=O)c2ccccn2)CC1	none
CC1C=CCC2C(=O)N(c3ncn[nH]3)C(=O)C12 (centres undefined)	none
COc1ccc(Br)cc1/C=N/NC(=O)CSc1ncccn1	none
COCCCNC(=O)c1ccc(CNc2nc(=S)[nH]c3ccccc23)cc1	GPR151 ag 5.9 | GPR151 confirm inactive | GPR119 ag inactive
O=C1C(=O)N(Cc2ccc(Cl)c(Cl)c2)c2ccc([N+](=O)[O-])cc21	none
Cc1nc2sccn2c1-c1csc(Nc2ccccc2)n1	none
O=C1/C(=C/c2cccnc2)CC/C1=C\c1cccnc1	GPR151 ag 6.5 | GPR151 confirm inactive | GPR119 ag inactive
O=C(COc1ccc(Cl)cc1)Nc1ccc(Cc2ccncc2)cc1	GPR151 ag 5.4 | GPR151 confirm inactive | GPR119 ag inactive
Cc1cc(C)cc(C(=O)Nc2ccc3c(c2)CCCN3S(C)(=O)=O)c1	GPR151 ag 7.7 | GPR151 confirm inactive | GPR119 ag inactive
Cc1ccc(-n2c(SCC(=O)N3CCCC3)nc3c(sc(=S)n3-c3cc(C)ccc3F)c2=O)cc1	GPR151 ag 6.7 | GPR151 confirm inactive | GPR119 ag inactive
CCCOc1cc2oc(=O)cc(C)c2cc1Cl	GPR151 ag 5.4 | GPR151 confirm inactive | GPR119 ag inactive
CCN(CC)P(=O)(c1nc2ccccc2n1CC)N(CC)CC	GPR151 ag 5.6 | GPR151 confirm inactive | GPR119 ag inactive
CCN1C(=O)Cc2cc(NC(=O)c3ccc(C(C)(C)C)cc3)ccc21	GPR151 ag 5.2 | GPR151 confirm inactive | GPR119 ag inactive
Oc1ccc(-c2cnn3c(NCc4ccc(F)cc4)ccnc23)cc1	GPR151 ag 6.5 | GPR151 confirm inactive | GPR119 ag inactive
FC(F)(F)c1ccc(-c2cnnc(N3CCN(Cc4cccnc4)CC3)n2)cc1	GPR151 ag 6.0 | GPR151 confirm inactive | GPR119 ag inactive
CCCS(=O)(=O)N1CCN(S(=O)(=O)CCC)CC1	none
CC1=C2C(O)C(=O)OC3CC4C(C)(C)C(=O)C=C[C@]4(C)C(CC1)[C@]23C (some centres undefined)	GPR151 ag 6.0 | GPR151 confirm inactive | GPR119 ag inactive
CN(Cc1ccccc1)S(=O)(=O)c1ccc(N2CCOCC2)c(C(=O)N2CCN(c3ccc([N+](=O)[O-])cc3)CC2)c1	none
CC(C)c1ccc(C(=O)CSc2n[nH]c(-c3ccco3)n2)cc1	none
COC(=O)c1ccc(NC(=O)C2CC(=O)N(Cc3ccc4c(c3)OCO4)C(=Nc3cccc(C(F)(F)F)c3)S2)cc1 (centres undefined)	GPR151 ag 6.4 | GPR151 confirm inactive | GPR119 ag inactive
CCOCCOC(=O)C1=C(C)NC2=C(C(=O)CC(c3cccs3)C2)C1c1cccs1 (centres undefined)	none
CCOc1ccc(N2C(=O)C(CC(=O)Nc3ccc(C(=O)OC)cc3)N(Cc3ccccc3)C2=S)cc1 (centres undefined)	none
CC[C@@H](C(=O)[C@@H](C)[C@@H](O)[C@H](C)CCc1ccc(C)c(O)c1C(=O)O)[C@H]1O[C@](CC)([C@H]2CC[C@](O)(CC)[C@H](C)O2)C[C@@H]1C	GPR151 ag 21 | GPR151 confirm inactive | GPR119 ag inactive
N#C/C(=C\c1ccc2c(c1)OCO2)c1nc2ccccc2[nH]1	none
COc1cc([N+](=O)[O-])ccc1NC(=O)COC(=O)C(CC(C)C)NC(N)=O (centres undefined)	GPR151 ag 5.3 | GPR151 confirm inactive | GPR119 ag inactive
N#Cc1ccc(/C=C(\C(=O)O)c2ccc(S(=O)(=O)N3CCCCC3)s2)cc1	none
O=C(CCn1c(=O)sc2ccccc21)NCCCc1ccccc1	none
O=C(CN1C(=O)c2ccccc2C1=O)Nc1nc(-c2ccncc2)cs1	none
CCOc1ccc(NC(=O)CCN2C(=S)NC(C)(C)CC2C)cc1 (centres undefined)	none
CCOc1ccccc1CNc1sc2c(c1C(=O)Nc1ccc(OC)cc1OC)CCC2	GPR151 ag 10.8 | GPR151 confirm inactive | GPR119 ag inactive
COc1ccccc1CN[C@H]1C[C@H]2C(=O)N[C@@H](CO)C(=O)N2C1	GPR151 ag 5.2 | GPR151 confirm inactive | GPR119 ag inactive
COCC(=O)NC1CCN(C(=S)Nc2ccc(Cl)cc2)CC1	GPR151 ag 7.4 | GPR151 confirm inactive | GPR119 ag inactive
C=CCNC(=O)c1sc(=S)n(CCc2ccccc2)c1N	GPR151 ag 5.2 | GPR151 confirm inactive | GPR119 ag inactive
COc1ccc(OC)c(CN2CCN(C(=O)c3cccc4ccccc34)CC2)c1	none
Cc1ccc2c(Cn3cc(C(F)(F)F)cc(Cl)c3=O)cc(=O)oc2c1	GPR151 ag 7.6 | GPR151 confirm inactive | GPR119 ag inactive
CCOC(=O)c1oc2ccccc2c1NC(=O)Cc1cccc(C)c1	none

Screening data: PubChem BioAssay, The Scripps Research Institute Molecular Screening Center
